High-throughput results (PubChem)
An excerpt weighted towards active compounds, which were near 6.5% of everything screened.
HCMV inh – blocks human cytomegalovirus replication; HFF cells, HCMV-luciferase reporter, 72 h; stronger effect = lower value; activity change, negative = inhibition, % at 57.5 µM; 4.5% of 410,000 active; in the data active means activity change below about -60%; inconclusive means no clear call, values can overlap the other calls; inactive means above about -39%
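Steps: HFFs plated, 16 h 37C; compounds added; HCMV-luciferase added to MOI 1 PFU/cell; 72 h 37C; OneGlo reagent, 5 min room temperature; luminescence read, normalized to controls.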
FMDV antiviral – antivirals against foot and mouth disease virus. FMDV antiviral cell-based qHTS. 1.2% of 410,000 active. AID 1159524. Potency, µM (top dose mostly 57.9 µM), most hits filed as inhibitors; calls by dose curve; tested in HEK293T cells; further: read-out not given here; nearly all actives have a fitted effect of over 45% in size
Lassa entry inh – inhibitors of Lassa virus binding or cell entry | Lassa virus pseudotype entry inhibition, cell reporter | Potency, µM (doses to about 37.9 µM), actives largely listed as inhibitors | 1.2% of 300,000 active | AID 540256; calls by dose curve; tested in HEK293 cells; further: nearly all actives have a fitted effect of over 50% in size
VACV Venus inh – inhibitors of vaccinia virus (Venus reporter) | 0.46% of 330,000 active | Potency, µM (top dose mostly 36.5 µM), usual class: inhibitors | Vaccinia virus Venus reporter expression, fluorescence | AID 720580; calls by dose curve; tested in A549 cells; further: nearly all actives have a fitted effect of over 30% in size
Vaccinia mCherry – vaccinia inhibition (mCherry reporter); Vaccinia virus mCherry reporter infection, fluorescence; Potency, µM (doses to about 36.5 µM), usual class: inhibitors; 0.63% of 310,000 active; calls by dose curve; tested in A549 cells; further: nearly all actives have a fitted effect of over 35% in size
MARV entry inh – inhibitors of Marburg virus binding or cell entry. Marburg virus pseudotyped entry inhibition, cell reporter. AID 540276. Potency, µM (series often up to 37.8 µM), most hits filed as inhibitors. 1.8% of 300,000 active; calls by dose curve; tested in HEK293 cells
Of the large screens only hits and unclear results are named; the others gave an inactive call.

Cc1cnc([N+](=O)[O-])n1CCOC(=O)NC(=O)c1ccc(C(F)(F)F)cc1	none
O=[N+]([O-])c1ccc(-[n+]2ccc3ccccc3c2)c([N+](=O)[O-])c1	FMDV antiviral 28µM, VACV Venus inh inconclusive, Vaccinia mCherry 10µM (no result: Lassa entry inh, MARV entry inh)
Cc1ccc2[nH]cc(C(=O)CCl)c2c1	HCMV inh -91, FMDV antiviral 11µM, Lassa entry inh inconclusive, Vaccinia mCherry inconclusive, MARV entry inh inconclusive
COc1ccc(-c2csc3ncnc(N4CCN(c5cccc(OC)c5)CC4)c23)cc1	FMDV antiviral inconclusive, MARV entry inh inconclusive
CC(C)COC(=O)N(C)c1ccc(C(O)(C(F)(F)F)C(F)(F)F)cc1	FMDV antiviral inconclusive, Lassa entry inh 3.5µM, VACV Venus inh inconclusive (no result: Vaccinia mCherry)
Cc1ccc(-n2nc(CO)c(C(=O)NCCc3ccccc3)n2)cc1C	Lassa entry inh inconclusive
O=C(C[n+]1c(Cl)cc(Cl)c2ccccc21)c1ccccc1	none (no result: HCMV inh, FMDV antiviral, Lassa entry inh, MARV entry inh)
CC(C)(C)C(=O)Nc1nnc([C@H]2C[C@H](O)[C@@H](CO)O2)s1	none (no result: Lassa entry inh, MARV entry inh)
COc1ccc(/C=N/NC(=S)Nc2ccccc2[N+](=O)[O-])cc1O	HCMV inh -65.9, Lassa entry inh 23.1µM, VACV Venus inh inconclusive, MARV entry inh inconclusive
CCCNCC(O)Cn1c2ccccc2n2c(=O)cc(C)c(C#N)c12 (configuration not stated)	HCMV inh -61, MARV entry inh inconclusive
O=C(CCOc1ccccc1)N(Cc1cccnc1)c1nc2c(F)cc(F)cc2s1	none (no result: MARV entry inh)
Cc1cc(C)n(CC(=O)NNC(=O)CCCOc2ccc(Cl)cc2C)n1	HCMV inh -61
CCCN(C(=O)Cn1nc(Cc2cccnc2)c2ccccc2c1=O)c1ccc(C(C)C)cc1	HCMV inh -63, MARV entry inh inconclusive
COC(=O)c1ccc2c(c1)C(NC(C)=O)CCc1cc(OC)c(OC)c(OC)c1-2 (configuration not stated)	HCMV inh -81, Lassa entry inh inconclusive, VACV Venus inh inconclusive, MARV entry inh inconclusive
COCCCNC(=O)c1sc2ncnc(N3CCc4ccccc4C3)c2c1C	FMDV antiviral inconclusive, Lassa entry inh inconclusive, MARV entry inh 8.2µM (no result: VACV Venus inh, Vaccinia mCherry)
COc1ccc(S(=O)(=O)c2nnn(-c3cc(Cl)c(OC)cc3OC)c2C)cc1	Lassa entry inh inconclusive
COc1ccc(NC(=O)CN(C)C(=O)c2cccc(S(=O)(=O)N3CCN(c4ccc(F)cc4)CC3)c2)cc1	HCMV inh -73, FMDV antiviral inconclusive (no result: Lassa entry inh, VACV Venus inh, Vaccinia mCherry)
Cc1cc(Cl)ccc1NC(=O)CCC(=O)N/N=C/c1cccnc1	HCMV inh -68
Cc1ccc(/C=C/C(=O)Nc2ccccc2C(N)=O)cc1	Lassa entry inh inconclusive, MARV entry inh 13µM
O=c1cc(C(Cl)(Cl)Cl)oc2c1ccc1ccccc12	HCMV inh -105, FMDV antiviral 14µM, Lassa entry inh inconclusive, Vaccinia mCherry inconclusive, MARV entry inh 2.1µM
COc1ccc([N+](=O)[O-])cc1NC(=O)Nc1cccc(Cl)c1	HCMV inh -62, FMDV antiviral inconclusive
Cc1ccc(Cn2nnc3c(=O)n(CC(=O)N4CCN(c5ccccc5)CC4)cnc32)cc1	HCMV inh -65.4 (no result: FMDV antiviral)
CCCCN(C)CC(O)Cn1cc(/C=C/C(=O)c2ccc(OC)c(OC)c2)c2ccccc21 (configuration not stated)	HCMV inh -107.7, Lassa entry inh inconclusive, Vaccinia mCherry inconclusive, MARV entry inh 4.47µM
Cc1[nH]c2ccc(C(=O)Nc3ccncc3)cc2c1C	HCMV inh -63 (no result: Lassa entry inh, VACV Venus inh, Vaccinia mCherry, MARV entry inh)
Cc1ccc(Cl)cc1N1CCN(C(=O)CSc2nnc3n2C(C)(C)Cc2ccccc2-3)CC1	FMDV antiviral 12.6µM, Lassa entry inh inconclusive, MARV entry inh 11.6µM (no result: VACV Venus inh, Vaccinia mCherry)
N#Cc1nc(-c2ccccc2)oc1NCC1CCCO1 (configuration not stated)	none
Cc1cccc(NC(=O)c2c(C)oc3ncn(CC(C)C)c(=O)c23)n1	none (no result: MARV entry inh)
Cc1ccccc1-c1ccc2ncnc(-n3ccnc3)c2c1	FMDV antiviral 40µM (no result: HCMV inh, Lassa entry inh, VACV Venus inh, Vaccinia mCherry, MARV entry inh)
Cc1ccc(-c2ccc(C(=O)NCc3ccc(Cl)cc3)o2)c2ccccc12	Lassa entry inh 21µM, Vaccinia mCherry inconclusive
CC(C)C(=O)Nc1ccc(NC(=O)c2ccccn2)cn1	Lassa entry inh inconclusive, MARV entry inh 11µM
CCC(C(=O)NCCc1ccc(C)cc1)n1nc(C)c2c(C)n(-c3ccccc3)nc2c1=O (configuration not stated)	HCMV inh inconclusive (no result: Lassa entry inh, VACV Venus inh, Vaccinia mCherry, MARV entry inh)
COc1cc2c(c(OC)c1OC)-c1ccc(SC)c(=O)cc1C(NC=O)CC2 (configuration not stated)	HCMV inh -97, VACV Venus inh inconclusive, Vaccinia mCherry inconclusive, MARV entry inh inconclusive
O=C1C2CC=CCC2C(=O)N1CC(=O)N(Cc1ccccc1)C1CCS(=O)(=O)C1 (configuration not stated)	MARV entry inh inconclusive (no result: VACV Venus inh, Vaccinia mCherry)
Nc1nnc(N)c2ccccc12	none
Nc1ccc(/C=C/C(=O)c2ccco2)cc1	none
CCOc1ccc(NC(=O)c2ccc(F)c(S(=O)(=O)NCc3ccc4c(c3)OCO4)c2)cc1	HCMV inh -81, FMDV antiviral inconclusive, VACV Venus inh inconclusive, Vaccinia mCherry inconclusive (no result: MARV entry inh)
Cc1cc(N2CC(C)OC(C)C2)n2cc(-c3ccccc3)nc2n1 (configuration not stated)	HCMV inh -98.5
COC(=O)C(C)Sc1ccc2nnc(-c3ccc(F)cc3)n2n1 (configuration not stated)	Lassa entry inh inconclusive (no result: VACV Venus inh, Vaccinia mCherry)
CCC(C)(C)C1CCC(=NNC(=S)Nc2ccccc2)CC1 (configuration not stated)	Lassa entry inh inconclusive
N=c1oc2ccccc2cc1C(=O)Nc1ccccc1	Lassa entry inh inconclusive, MARV entry inh inconclusive
CCS(=O)(=O)N1CC2(C1)CN(S(=O)(=O)c1cccc(OC)c1)[C@@H](CO)c1[nH]c3cc(OC)ccc3c12	none (no result: FMDV antiviral, Lassa entry inh, VACV Venus inh, Vaccinia mCherry, MARV entry inh)
COc1ccc(NC(=O)CCc2c(C)nc3c(-c4ccccc4)c(C)nn3c2C)cc1Cl	none
COc1ccc2ccccc2c1/C=N/NC(=O)c1cccc([N+](=O)[O-])c1	HCMV inh -62
C/C(=N\NC(=O)Cn1c(C)nc2ccccc21)c1cccs1	HCMV inh -63.8, FMDV antiviral inconclusive
CCOc1ccc(CNC(=O)C2CCN(C3=NS(=O)(=O)C(c4ccc(C)cc4)=C3CC)CC2)cc1	MARV entry inh inconclusive (no result: Lassa entry inh)
COc1cc(C2c3cc4c(c(O)c3CC3COC(=O)C32)OCO4)cc(OC)c1OC (configuration not stated)	HCMV inh -83, Lassa entry inh inconclusive, VACV Venus inh inconclusive, Vaccinia mCherry inconclusive, MARV entry inh inconclusive
